The values below come from article PMC4081100, “A DNA-binding-site landscape and regulatory network analysis for NAC transcription factors in Arabidopsis thaliana”.

Assay in all cases: universal protein binding microarray (PBM); transcription factors of Arabidopsis thaliana; high values mean tight binding
The target in one assay is T1, GST-ANAC092(1-176) (Arabidopsis thaliana, UniProt Q9FKA0 1-176).
T1 sequence: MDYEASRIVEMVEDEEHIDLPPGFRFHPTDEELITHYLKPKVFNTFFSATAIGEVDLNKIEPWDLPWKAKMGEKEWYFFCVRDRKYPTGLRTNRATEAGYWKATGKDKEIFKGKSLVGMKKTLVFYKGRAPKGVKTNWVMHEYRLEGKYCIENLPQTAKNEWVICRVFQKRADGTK
Conditions: protein: recombinant; tags: GST; chain copies: 2; dsDNA, one strand shown. In short, it runs like this: (§1)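 Protein amounts were determined by A280 or anti-GST western blot after glutathione–Sepharose 4B purification of GST-tagged proteins induced in cells, with zinc acetate included for zinc-finger proteins. Duplicate runs at 200 to 500 nM final were done on custom all-10-mer Agilent 4 × 180K arrays made double-stranded by primer extension. The normalised enrichment score (E-score) over gapped and ungapped 8-mers is the measure of binding.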

In another assay the target is GST-NTL6(1-168) (Arabidopsis thaliana, UniProt Q9SCK6 1-168). The settings on record: protein: recombinant; tags: GST; chain copies: 2; dsDNA, one strand shown. In short, it runs like this: as §1
The target in a further assay is T2, GST-ANAC019 NAC domain (Arabidopsis thaliana, UniProt Q9C932 14-162).
T2 sequence: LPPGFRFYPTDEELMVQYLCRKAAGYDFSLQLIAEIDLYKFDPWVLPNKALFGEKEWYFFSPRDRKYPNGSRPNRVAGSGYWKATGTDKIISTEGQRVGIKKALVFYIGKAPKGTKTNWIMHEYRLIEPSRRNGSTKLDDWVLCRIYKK
Conditions: protein: recombinant; tags: GST; chain copies: 2; dsDNA, one strand shown. In short, it runs like this:
as §1

Assay [1] deals with T3, GST-ANAC092(1-285) full length (Arabidopsis thaliana, UniProt Q9FKA0 1-285).
T3 sequence: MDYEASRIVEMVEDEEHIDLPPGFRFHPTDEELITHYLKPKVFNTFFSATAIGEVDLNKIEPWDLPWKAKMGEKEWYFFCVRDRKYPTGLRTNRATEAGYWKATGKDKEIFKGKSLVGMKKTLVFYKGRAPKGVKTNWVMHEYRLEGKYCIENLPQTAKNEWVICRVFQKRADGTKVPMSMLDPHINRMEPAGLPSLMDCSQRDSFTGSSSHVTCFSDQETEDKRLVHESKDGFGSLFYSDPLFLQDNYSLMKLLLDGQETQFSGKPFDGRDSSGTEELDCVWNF
Conditions: protein: recombinant; tags: GST; chain copies: 2; dsDNA, one strand shown. In short, it runs like this:
as §1

A further assay deals with T4, GST-NST2(1-184) (Arabidopsis thaliana, UniProt Q9M274 1-184).
T4 sequence: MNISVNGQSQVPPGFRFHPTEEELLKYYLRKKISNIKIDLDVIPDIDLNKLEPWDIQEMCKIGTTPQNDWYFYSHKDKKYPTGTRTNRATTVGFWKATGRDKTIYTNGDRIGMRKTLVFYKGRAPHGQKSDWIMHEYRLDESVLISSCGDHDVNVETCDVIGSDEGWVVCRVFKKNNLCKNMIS
Conditions: protein: recombinant; tags: GST; chain copies: 2; dsDNA, one strand shown. In short, it runs like this: as §1

A further assay has as its target T5, GST-SND1(1-203) (Arabidopsis thaliana, UniProt Q9LPI7 1-203).
T5 sequence: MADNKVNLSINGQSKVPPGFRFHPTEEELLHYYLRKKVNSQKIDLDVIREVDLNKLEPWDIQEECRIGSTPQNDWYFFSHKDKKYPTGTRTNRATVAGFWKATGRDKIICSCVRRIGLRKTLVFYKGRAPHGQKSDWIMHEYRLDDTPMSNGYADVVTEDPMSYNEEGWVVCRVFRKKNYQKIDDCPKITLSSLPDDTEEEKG
Conditions: protein: recombinant; tags: GST; chain copies: 2; dsDNA, one strand shown. In short, it runs like this: as §1

The next assay concerns the target T6, GST-VND7 NAC domain (Arabidopsis thaliana, UniProt Q9C8W9 9-158).
T6 sequence: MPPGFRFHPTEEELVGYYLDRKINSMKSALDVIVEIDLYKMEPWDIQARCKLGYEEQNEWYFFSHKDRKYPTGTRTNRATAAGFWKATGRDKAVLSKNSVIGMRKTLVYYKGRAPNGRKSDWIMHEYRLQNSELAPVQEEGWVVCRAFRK
The settings on record: protein: recombinant; tags: GST; chain copies: 2; dsDNA, one strand shown. In short, it runs like this: as §1

For another assay, the target named is GST-WRKY1(266-371) (Arabidopsis thaliana, UniProt Q9SI37 266-371). The settings on record: protein: recombinant; tags: GST; dsDNA, one strand shown. In short, it runs like this:
as §1

In another assay the target is T7, GST-NAP(1-166) (Arabidopsis thaliana, UniProt O49255 1-166).
T7 sequence: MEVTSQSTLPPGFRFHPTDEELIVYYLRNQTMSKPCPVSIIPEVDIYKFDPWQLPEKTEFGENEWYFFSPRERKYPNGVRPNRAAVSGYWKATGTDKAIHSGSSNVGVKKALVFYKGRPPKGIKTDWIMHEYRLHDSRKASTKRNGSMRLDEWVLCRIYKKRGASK
Conditions: protein: recombinant; tags: GST; chain copies: 2; dsDNA, one strand shown. In short, it runs like this: as §1

For a further assay, the target named is T8, GST-ANAC055(1-171) (Arabidopsis thaliana, UniProt Q9LDY8 1-171).
T8 sequence: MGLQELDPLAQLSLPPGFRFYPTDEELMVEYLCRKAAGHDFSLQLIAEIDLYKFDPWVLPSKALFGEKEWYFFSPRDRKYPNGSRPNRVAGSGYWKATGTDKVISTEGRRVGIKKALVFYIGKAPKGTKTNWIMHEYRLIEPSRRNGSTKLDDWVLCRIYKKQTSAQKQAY
Conditions: protein: recombinant; tags: GST; chain copies: 2; dsDNA, one strand shown. In short, it runs like this: as §1

For the next assay, the target named is T9, GST-ATAF1 NAC domain (Arabidopsis thaliana, UniProt Q39013 7-158).
T9 sequence: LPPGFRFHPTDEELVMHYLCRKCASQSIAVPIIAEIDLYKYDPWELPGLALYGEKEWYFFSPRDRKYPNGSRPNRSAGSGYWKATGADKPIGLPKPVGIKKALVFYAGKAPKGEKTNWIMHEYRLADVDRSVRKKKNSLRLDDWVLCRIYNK
Conditions: protein: recombinant; tags: GST; chain copies: 2; dsDNA, one strand shown. In short, it runs like this: as §1

The next assay addresses T10, GST-NTL8 NAC domain (Arabidopsis thaliana, UniProt Q9XIN7 14-156).
T10 sequence: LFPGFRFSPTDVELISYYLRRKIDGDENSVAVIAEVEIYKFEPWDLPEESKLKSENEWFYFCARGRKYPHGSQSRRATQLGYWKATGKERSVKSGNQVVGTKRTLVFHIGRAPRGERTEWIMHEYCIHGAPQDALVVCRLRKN
Conditions: protein: recombinant; tags: GST; chain copies: 2; dsDNA, one strand shown. In short, it runs like this: as §1

Sequence of GST-NTL6(1-168) (Q9SCK6 1-168): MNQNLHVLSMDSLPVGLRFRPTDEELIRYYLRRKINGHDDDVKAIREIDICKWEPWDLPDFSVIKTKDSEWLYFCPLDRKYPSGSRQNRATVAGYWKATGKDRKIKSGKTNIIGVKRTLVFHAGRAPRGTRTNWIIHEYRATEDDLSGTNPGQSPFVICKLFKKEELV
Sequence of GST-WRKY1(266-371) (Q9SI37 266-371): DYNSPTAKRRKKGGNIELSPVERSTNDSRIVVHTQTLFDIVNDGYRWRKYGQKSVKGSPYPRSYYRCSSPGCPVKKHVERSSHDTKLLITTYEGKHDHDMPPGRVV

On to CACGCTAA, for which the binding signal in the assay with GST-ANAC092(1-176) is 0.453 E-score; in the assay with GST-NTL6(1-168), 0.0834 E-score; in the assay with GST-ANAC019 NAC domain it was 0.226 E-score; in assay [1], 0.471 E-score; in the assay with GST-NST2(1-184), 0.224 E-score; with GST-SND1(1-203), 0.415 E-score. In addition, in the assay with GST-VND7 NAC domain, the binding signal amounted to 0.112 E-score.

In the case of AAGTCAGT, the binding signal with GST-SND1(1-203) came to 0.0862 E-score; in the assay with GST-WRKY1(266-371), 0.411 E-score.

As for ACGCCATG, the binding signal with GST-ANAC092(1-176) is 0.336 E-score; in assay [1], 0.404 E-score; with GST-NAP(1-166), 0.154 E-score; with GST-NST2(1-184) it was 0.128 E-score; in the assay with GST-SND1(1-203), 0.222 E-score; with GST-VND7 NAC domain, 0.0848 E-score.

With CCACGCCA, the binding signal with GST-ANAC092(1-176) is 0.372 E-score; with GST-ANAC019 NAC domain it was 0.0852 E-score; with GST-ANAC055(1-171), 0.0687 E-score; with GST-ATAF1 NAC domain, 0.145 E-score; in assay [1], 0.415 E-score; with GST-NAP(1-166), 0.0773 E-score. The values for the binding signal with GST-NST2(1-184), in the assay with GST-SND1(1-203) and in the assay with GST-VND7 NAC domain were 0.0528 E-score, 0.141 E-score and 0.102 E-score, respectively.

GAAGAAAC: the binding signal in the assay with GST-ANAC092(1-176) was 0.203 E-score; in the assay with GST-NTL6(1-168), 0.295 E-score; with GST-ANAC019 NAC domain it was 0.123 E-score; with GST-ANAC055(1-171) it was 0.168 E-score; with GST-ATAF1 NAC domain it was 0.194 E-score; in [1] it was 0.0911 E-score. The binding signal turned out to be 0.197 E-score with GST-NST2(1-184), 0.423 E-score with GST-NTL8 NAC domain, 0.126 E-score with GST-SND1(1-203) and 0.0868 E-score in the assay with GST-VND7 NAC domain.

As to GGCGTAAC, the binding signal with GST-ANAC092(1-176) was determined as 0.21 E-score; with GST-ATAF1 NAC domain it was 0.0594 E-score; in assay [1] it was 0.277 E-score; with GST-NAP(1-166), 0.0618 E-score; in the assay with GST-NST2(1-184), 0.129 E-score; with GST-SND1(1-203) it was 0.421 E-score. Further, the binding signal in the assay with GST-VND7 NAC domain turned out to be 0.0835 E-score.

Take AGCTTTCC: the binding signal was 0.171 E-score with GST-ANAC092(1-176); 0.233 E-score with GST-NTL6(1-168); 0.126 E-score with GST-ANAC019 NAC domain; 0.111 E-score with GST-ANAC055(1-171); 0.133 E-score in assay [1]; 0.434 E-score in the assay with GST-NTL8 NAC domain. Also, the binding signal with GST-SND1(1-203) was determined as 0.123 E-score; in the assay with GST-VND7 NAC domain it was 0.116 E-score.

TGACCGAA: the binding signal in the assay with GST-SND1(1-203) amounted to 0.0502 E-score; with GST-WRKY1(266-371), 0.459 E-score.

As to ACCCCGCC, the binding signal in the assay with GST-ANAC092(1-176) was 0.271 E-score; with GST-NTL6(1-168), 0.182 E-score; with GST-ANAC019 NAC domain it was 0.295 E-score; in the assay with GST-ANAC055(1-171) it was 0.123 E-score; with GST-ATAF1 NAC domain, 0.253 E-score; in [1], 0.264 E-score. For the same sequence, the binding signal in the assay with GST-NAP(1-166) came out at 0.1 E-score; with GST-NST2(1-184), 0.213 E-score; with GST-NTL8 NAC domain it was 0.284 E-score; with GST-SND1(1-203), 0.32 E-score; in the assay with GST-VND7 NAC domain, 0.241 E-score.
